The source made the active and inactive calls. Rule for the calls: active = hit-call score of the fitted dose curve at least 0.9, where 1 is the maximum; inactive = score below 0.9.
Experiments:
[1] = APR_HepG2_CellLoss_72hr: Apredica 72-hour HepG2 Assay for Cell Loss (AID 2282915); conditions: high-content imaging
How it was run: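 HepG2 cells were exposed for 72 hr to compounds at 0.39–200 uM (ten concentrations, duplicate) in 0.5% v/v final DMSO. Nuclei were stained with Hoechst 33342 after 3.7% formaldehyde fixation, imaged at 20x, and counted; fits bidirectional versus DMSO.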

[2] = APR_HepG2_P-H2AX_72hr: Apredica 72-hour HepG2 Assay for H2AX Phosphorylation (AID 2282916); conditions: imaging, actives raise or lower the signal;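 note: phospho-histone H2A.x immunostain intensity per cell marking DNA damage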
How it was run: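 HepG2 human liver cells were exposed for 72 hr to compounds at 0.39–200 uM (10 concentrations, duplicate per plate) in 0.5% v/v DMSO. Fixed, permeabilized cells were immunolabeled for phospho-histone H2A.x with Hoechst 33342 and imaged by HCS fluorescence; bidirectional fit versus DMSO.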

[3] = APR_HepG2_MitoMembPot_72hr: Apredica 72-hour HepG2 Assay for Mitochondrial Membrane Potential (AID 2282917); conditions: imaging, actives raise or lower the signal
How it was run: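 HepG2 cells exposed 72 h to compounds at 0.39–200 uM (0.5% v/v DMSO, duplicates); MitoTracker Red CMXRos 250 nM loaded 30 min before 3.7% formaldehyde fixation, imaged by HCS fluorescence. Bidirectional fit versus DMSO.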

[4] = APR_HepG2_MicrotubuleCSK_72hr: Apredica 72-hour HepG2 Assay for Microtubule CSK Stabilty (AID 2282919); conditions: HepG2 microtubule cytoskeleton, high-content imaging, actives raise or lower the signal
How it was run: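 HepG2 human liver cells were dosed for 72 h at ten concentrations from 0.39 to 200 uM in duplicate (0.5% v/v DMSO final). Fixed, permeabilized cells were immunostained for alpha-tubulin (Cy5) with a Hoechst counterstain and imaged at 20x.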

[5] = APR_HepG2_P-H2AX_24hr: Apredica 24-hour HepG2 Assay for H2AX Phosphorylation (AID 2282920); conditions: high-content imaging, actives raise or lower the signal
How it was run: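 HepG2 cells dosed 24 h at 0.39–200 uM (10 points, duplicate, 0.5% DMSO final). Formaldehyde-fixed and permeabilized, then immunostained for phospho-H2A.x with Hoechst. Fluorescence quantified by high-content imaging, fitted bidirectionally versus DMSO.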

[6] = APR_HepG2_StressKinase_24hr: Apredica 24-hour HepG2 Assay for Stress Kinase (AID 2282922); conditions: HepG2 stress kinase (phospho-c-Jun) imaging, actives raise or lower the signal
How it was run: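 HepG2 cells exposed 24 hr to compound at 0.39–200 uM (10 concentrations, duplicate), 0.5% v/v DMSO final. Fixed in 3.7% formaldehyde, permeabilized with Triton X-100, immunolabeled for phospho-c-Jun with Hoechst 33342; HCS fluorescence imaging, bidirectional fit versus DMSO.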

[7] = APR_HepG2_p53Act_72hr: Apredica 72-hour HepG2 Assay for p53 Activation (AID 2282923); conditions: high-content imaging, actives raise or lower the signal;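 note: average cellular p53 protein immunofluorescence intensity in HepG2 cells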
How it was run: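 Cells were dosed for 72 hr with compounds at 0.39–200 uM in duplicate (final DMSO 0.5% v/v), then fixed in 3.7% formaldehyde, permeabilized with Triton X-100 and immunostained for p53 (Cy5) with Hoechst 33342 nuclear counterstain.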

[8] = APR_HepG2_MitoMass_72hr: Apredica 72-hour HepG2 Assay for Mitochondrial Mass (AID 2282924); conditions: high-content imaging, actives raise or lower the signal;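 note: MitoTracker Red CMXRos stain intensity per cell imaged as mitochondrial mass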
How it was run: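 HepG2 cells were exposed for 72 hr to compounds at 0.39–200 uM (ten concentrations, duplicate, 0.5% v/v DMSO final). Live cells were stained with 250 nM MitoTracker Red CMXRos for 30 min, then fixed in 3.7% formaldehyde and imaged by HCS fluorescence.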

[9] = APR_HepG2_NuclearSize_72hr: Apredica 72-hour HepG2 Assay for Nuclear Size (AID 2282925); conditions: high-content imaging, actives raise or lower the signal
How it was run: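 HepG2 cells were exposed to compounds at ten concentrations from 0.39 to 200 uM (duplicate, 0.5% DMSO final) for 72 hr. After fixation in 3.7% formaldehyde, nuclei were stained with Hoechst 33342 (2 ug/mL) and imaged at 20x.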

[10] = target: CCAAT/enhancer-binding protein beta (Homo sapiens) (UniProt P17676); assay: ATG_C_EBP_CIS: Attagene CIS-FACTORIAL HepG2 Assay for human CCAAT/Enhancer Binding Protein (C/EBP) beta (AID 2282927); conditions: HepG2 Attagene cis-factorial transcription factor reporter; actives raise or lower the signal
How it was run: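 RT-PCR/capillary electrophoresis fluorescence of reporter mRNA, 24 h post-dose, in HepG2 cells carrying transfected cis-promoter reporter units. Bidirectional curve fitting against DMSO baseline captures gain or loss of signal.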

[11] = ATG_CMV_CIS: Attagene CIS-FACTORIAL HepG2 Assay for human CMV (Internal Marker) (AID 2282928); conditions: HepG2 CMV promoter reporter, transcription factor profiling; actives raise or lower the signal;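 note: endpoint acts as a background internal control marker rather than a target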
How it was run: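 HepG2 cells transiently transfected with multiple cis-regulated reporter units; 24 h compound exposure. Reporter mRNA quantified by RT-PCR, 6-FAM primer-extension labeling, HpaI digestion and capillary electrophoresis; bidirectional fitting against DMSO baseline.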

[12] = ATG_DR4_LXR_CIS: Attagene CIS-FACTORIAL HepG2 Assay for human Liver X Receptor (LXR), DR4 submotif (AID 2282929); conditions: HepG2 Attagene DR4 cis-reporter, mRNA transcription; actives raise or lower the signal
How it was run: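 HepG2 cells were transiently transfected with multiple cis-regulated reporter units and dosed for 24 hours. The DR4 reporter mRNA was quantified by RT-PCR, 6-FAM labelling and capillary electrophoresis. Bidirectional fits used DMSO as baseline.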

[13] = target: Aryl hydrocarbon receptor (Homo sapiens) (UniProt P35869); assay: ATG_Ahr_CIS: Attagene CIS-FACTORIAL HepG2 Assay for human Aryl Hydrocarbon Receptor (Ahr) (AID 2282930); conditions: HepG2 AhR cis-factorial reporter transcription; actives raise or lower the signal
How it was run: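 HepG2 cells transiently transfected with cis-element-driven multiplexed reporter transcription units; endogenous transcription factor activity measured as reporter mRNA 24 h after dosing. RT-PCR, 6-FAM labelling, HpaI digestion, capillary electrophoresis; bidirectional fitting versus DMSO baseline.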

[14] = ATG_AP_1_CIS: Attagene CIS-FACTORIAL HepG2 Assay for human Activator Protein 1 (AP-1) (AID 2282931); conditions: HepG2 Attagene cis-factorial AP-1 reporter mRNA; actives raise or lower the signal
How it was run: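 HepG2 cells transiently transfected with cis-element-driven reporter transcription units, dosed for 24 hours. Reporter mRNA measured by RT-PCR, 6-FAM labelling, HpaI digestion and capillary electrophoresis. Bidirectional fitting against DMSO baseline.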

[15] = ATG_AP_2_CIS: Attagene CIS-FACTORIAL HepG2 Assay for human Activator Protein 2 (AP-2) (AID 2282932); conditions: HepG2 AP-2 cis-reporter, Attagene transcription factor profiling; actives raise or lower the signal
How it was run: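 HepG2 cells were transiently transfected with multiple cis-promoter reporter transcription units and dosed for 24 h. Reporter mRNA was measured by RT-PCR with capillary electrophoresis fluorescence; bidirectional fits relative to DMSO baseline.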

[16] = ATG_BRE_CIS: Attagene CIS-FACTORIAL HepG2 Assay for human Bone Morphogenetic Protein (BMP) Response Element (BRE) (AID 2282933); conditions: HepG2 BMP response element reporter, Attagene transcription factor profiling; actives raise or lower the signal
How it was run: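 Gain- or loss-of-signal was derived by bidirectional fitting against DMSO controls. The signal came from reporter mRNA, measured by RT-PCR and capillary electrophoresis, in HepG2 cells transiently carrying multiple reporter units and dosed for 24 h.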

[17] = target: Retinoic acid receptor alpha (Homo sapiens) (UniProt P10276); assay: ATG_DR5_RAR_CIS: Attagene CIS-FACTORIAL HepG2 Assay for human Retinoic Acid Receptor Alpha (RARE), DR5 submotif (AID 2282934); conditions: HepG2 Attagene cis-factorial RARE DR5 reporter, mRNA; actives raise or lower the signal;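 for AC50: reporter responds to endogenous RAR alpha beta and gamma in HepG2 not RARA alone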
How it was run: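 HepG2 cells transiently transfected with multiplexed reporter units under cis (DR5 RARE) promoters, so endogenous transcription factor activity is measured. After 24 h compound exposure, reporter mRNA is quantified by RT-PCR with fluorescent labelling and capillary electrophoresis; bidirectional fitting versus DMSO.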

[18] = ATG_CRE_CIS: Attagene CIS-FACTORIAL HepG2 Assay for human cAMP Responsive Element (CRE) binding protein 3 (AID 2282926); conditions: HepG2 CRE cis-reporter, Attagene multiplexed mRNA; actives raise or lower the signal
How it was run: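 HepG2 cells transiently transfected with cis-element-driven multiple reporter transcription units; CRE reporter mRNA measured 24 h after dosing by RT-PCR, 6-FAM labelling, HpaI digestion and capillary electrophoresis. Bidirectional fit versus DMSO baseline.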

[19] = APR_HepG2_StressKinase_72hr: Apredica 72-hour HepG2 Assay for Stress Kinase (AID 2282921); conditions: HepG2 stress kinase (phospho-c-Jun) imaging, actives raise or lower the signal
How it was run: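 Cells were exposed for 72 h to ten concentrations (0.39–200 uM, duplicate) at 0.5% v/v DMSO final, then fixed with 3.7% formaldehyde, permeabilized and immunostained for phospho-c-Jun (Cy3 secondary) with Hoechst nuclear counterstain.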

Measured: AC50

Sequence of Aryl hydrocarbon receptor (Homo sapiens) (P35869 whole entry, looked up): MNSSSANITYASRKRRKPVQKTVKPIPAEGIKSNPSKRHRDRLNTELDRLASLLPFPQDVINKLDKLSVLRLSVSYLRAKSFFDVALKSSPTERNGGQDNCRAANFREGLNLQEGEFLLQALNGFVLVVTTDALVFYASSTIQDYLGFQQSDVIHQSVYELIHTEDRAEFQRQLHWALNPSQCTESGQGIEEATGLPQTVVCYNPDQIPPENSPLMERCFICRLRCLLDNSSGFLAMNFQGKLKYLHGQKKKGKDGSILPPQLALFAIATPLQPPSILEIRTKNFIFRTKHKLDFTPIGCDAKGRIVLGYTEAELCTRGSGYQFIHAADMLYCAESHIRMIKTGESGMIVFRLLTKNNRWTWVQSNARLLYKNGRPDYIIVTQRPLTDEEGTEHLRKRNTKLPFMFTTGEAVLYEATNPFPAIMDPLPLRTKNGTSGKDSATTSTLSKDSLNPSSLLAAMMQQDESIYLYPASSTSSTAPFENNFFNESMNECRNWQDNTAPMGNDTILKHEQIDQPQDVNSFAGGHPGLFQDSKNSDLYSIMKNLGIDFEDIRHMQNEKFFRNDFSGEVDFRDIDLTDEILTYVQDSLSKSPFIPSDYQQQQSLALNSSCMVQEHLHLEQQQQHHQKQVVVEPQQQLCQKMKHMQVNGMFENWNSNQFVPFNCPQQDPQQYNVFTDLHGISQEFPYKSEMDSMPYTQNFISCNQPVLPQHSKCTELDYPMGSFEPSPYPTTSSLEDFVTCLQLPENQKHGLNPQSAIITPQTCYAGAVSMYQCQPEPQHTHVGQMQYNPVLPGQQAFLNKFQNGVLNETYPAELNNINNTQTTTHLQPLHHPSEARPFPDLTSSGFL
Sequence of CCAAT/enhancer-binding protein beta (Homo sapiens) (P17676 whole entry, looked up): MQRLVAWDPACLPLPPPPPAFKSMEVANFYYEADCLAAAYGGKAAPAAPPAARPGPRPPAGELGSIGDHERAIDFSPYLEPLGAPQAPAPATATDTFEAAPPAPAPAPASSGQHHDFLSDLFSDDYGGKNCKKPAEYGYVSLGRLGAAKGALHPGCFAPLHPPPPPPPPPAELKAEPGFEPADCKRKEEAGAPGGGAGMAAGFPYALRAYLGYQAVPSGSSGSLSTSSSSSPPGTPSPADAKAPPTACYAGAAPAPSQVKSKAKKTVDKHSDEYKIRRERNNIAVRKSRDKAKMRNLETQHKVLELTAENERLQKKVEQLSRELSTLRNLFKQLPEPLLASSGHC
Sequence of Retinoic acid receptor alpha (Homo sapiens) (P10276 whole entry, looked up): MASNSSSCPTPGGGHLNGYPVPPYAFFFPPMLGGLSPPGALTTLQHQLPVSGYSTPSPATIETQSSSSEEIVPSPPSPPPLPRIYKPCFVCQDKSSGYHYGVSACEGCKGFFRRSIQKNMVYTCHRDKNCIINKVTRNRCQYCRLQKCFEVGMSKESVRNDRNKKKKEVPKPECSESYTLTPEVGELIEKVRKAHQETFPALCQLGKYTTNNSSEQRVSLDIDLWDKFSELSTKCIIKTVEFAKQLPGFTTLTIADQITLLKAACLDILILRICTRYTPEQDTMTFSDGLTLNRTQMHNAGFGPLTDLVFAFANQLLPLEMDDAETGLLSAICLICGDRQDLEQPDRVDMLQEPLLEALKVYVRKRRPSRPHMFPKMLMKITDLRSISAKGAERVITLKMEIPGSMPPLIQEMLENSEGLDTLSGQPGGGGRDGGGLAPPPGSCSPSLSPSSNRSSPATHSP

CCC(O)=C1C(=O)CC(C(=O)O)CC1=O (stereo not given)
not listed: [18] | [19]
inactive: all other assays above

COC(=O)c1ccccc1S(=O)(=O)NC(=O)Nc1nc(OC(F)F)cc(OC(F)F)n1
not listed: [19]
inactive: all other assays above

CCOC(=O)C(C)Oc1ccc(Oc2nc3ccc(Cl)cc3o2)cc1 (stereo not given)
active: [1] 90.1 µM
not listed: [14] | [16] | [19]
inactive: all other assays above

COC(=O)c1ccccc1C(=O)O
not listed: [14] | [16] | [18]
inactive: all other assays above

CCCOC(=O)NCCCN(C)C
not listed: [14] | [18]
inactive: all other assays above

O=C(Nc1ccc([N+](=O)[O-])cc1Cl)c1cc(Cl)ccc1O
active: [1] 0.331 µM | [3] 1.06 µM | [4] 0.0444 µM | [5] 1.8 µM | [10] 0.463 µM | [11] 1.16 µM
not listed: [14] | [16] | [18] | [19]
inactive: all other assays above

CC1(C)C(C=C(Cl)Cl)C1C(=O)OCc1cccc(Oc2ccccc2)c1 (stereo not given)
active: [1] 62.3 µM | [4] 100 µM | [12] 29.9 µM
not listed: [14] | [16] | [17] | [18] | [19]
inactive: all other assays above

CCN(Cc1c(F)cccc1Cl)c1c([N+](=O)[O-])cc(C(F)(F)F)cc1[N+](=O)[O-]
active: [1] 33.5 µM | [4] 34.6 µM | [11] 10.6 µM | [12] 8.45 µM | [16] 1.4 µM | [17] 1.8 µM
not listed: [14] | [18] | [19]
inactive: all other assays above

CCC(C)OC(=O)N1CCCCC1CCO (stereo not given)
not listed: [14] | [16] | [18]
inactive: all other assays above

COC(=O)c1ccc(I)cc1S(=O)(=O)NC(=O)Nc1nc(C)nc(OC)n1
not listed: [14] | [16] | [17] | [19]
inactive: all other assays above

S=C([S-])NCCNC(=S)[S-].[Mn+2]
active: [1] 11.5 µM | [4] 103 µM | [8] 166 µM
not listed: [7] | [16] | [17] | [18] | [19]
inactive: all other assays above

c1ccc(Nc2ccccc2)cc1
not listed: [16] | [18]
inactive: all other assays above

CCCCOC(=O)C(C)Oc1ccc(Oc2ccc(C(F)(F)F)cn2)cc1 (stereo not given)
active: [3] 34.9 µM
not listed: [14] | [19]
inactive: all other assays above

CCCCC(CC)CN1C(=O)C2C3C=CC(C3)C2C1=O (stereo not given)
active: [1] 93.2 µM | [4] 85.7 µM | [12] 85.4 µM
not listed: [14] | [16] | [17] | [19]
inactive: all other assays above

OB(O)O
not listed: [16] | [19]
inactive: all other assays above

From PubChem BioAssay (EPA / NIEHS)
